Data on 7 compounds can be found in PubChem BioAssay (NCATS).

Records with an inconclusive call do not appear. Activity calls are given as the source filed them. The call rests on the fitted dose curve; in most records, active means well fitted inhibition curve with a large enough effect; inconclusive means small, poorly fitted or top-dose-only effect; inactive means flat fitted curve, though single readings scatter.

The assay relates to CRL-7250. Briefly: qHTS assay to identify novel small-molecules to repurpose for Merkel cell carcinoma treatment (AID 1296009). Further: nearly all actives have a fitted effect of over 60% in size. Conditions: MCC and control cell lines, CellTiter-Glo viability, 72 h; series mostly up to 92 µM; activity change, negative = cytotoxicity: at the top concentration. The gist of the method:
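72 hr, 37 degree celsius; NPC 8-pt / MIPE 11-pt dose response; compound pinned in DMSO; CellTiter-Glo, 10 min RT, luminescence; normalized to no-cell and DMSO controls.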
Background: Quantitative high-throughput screening tests each substance at several concentrations.
As for `COc1cc(/C=C/C(=O)O)ccc1O[C@@H]1O[C@H](CO)[C@@H](O)[C@H](O)[C@H]1O[C@@H]1OC[C@](O)(CO)[C@H]1O`, the “outcome” value is “inactive [at 17.4 µM]”.

As for `CC1[C@@H](O)[C@@H](O)C2[C@]3(C)C(C[C@H]4OC(=O)[C@H](O)[C@]1(O)[C@@]24C)C(C)(O)C[C@H](O)[C@H]3O` (some centres not stated), the “outcome” value was “inactive [at 17.4 µM]”. On to `CC(C)(C)NCCCNC(=O)c1cccc(Br)c1`, for which the result was inactive. The same measure for `Cn1ccnc1CCOC(c1cc2nccc(C(=O)O)c2[nH]1)c1ccccc1Cl` (configuration not stated): “inactive”. The entry for `CC1C(O)C(O)C2C(C(=O)OCCc3ccc(O)cc3)=COC(O[C@@H]3O[C@H](CO)[C@@H](O)[C@H](O)[C@H]3O)C12` (some centres not stated) is “inactive [at 17.4 µM]”; for `CC(NCc1ccc(OCc2cccc(F)c2)cc1)C(N)=O` (configuration not stated) it is “inactive”; for `COC(=O)c1c(CC=C(C)C)c(OC2OC(CO)C(O)C(O)C2O)c2ccccc2c1OC1OC(CO)C(O)C(O)C1O` (configuration not stated) it is “inactive [at 17.4 µM]”.
